This is one part of a sample in which hits are shown more often than they occur.
HT1080 IDH1KD tx = toxicity to HT-1080 IDH1 knockdown cells (counter line). HT-1080 IDH1 knockdown viability, ATP luminescence, 48 h. 360,000 compounds, 2% hits. AID 686971. Potency, µM (titrated, usually from 46.1 µM), for inactives: at the top dose activity, negative = toxicity, actives largely listed as cytotoxic;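 further: potency means the concentration at half of the fitted maximal effect; 0% = DMSO wells and -100% = cell-free medium wells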
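Assay cells: HT-1080 with IDH1 knockdown, 750 per well, RPMI/5% FBS. Exposure: 48 h at 37 °C following 2 h pre-incubation. Read: CellTiter-Glo luminescence; fitted concentration-response, curve class assigned.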
HT1080NT lethal = kills 2HG-producing HT-1080-NT fibrosarcoma cells. 360,000 compounds, 1.6% hits. HT-1080-NT fibrosarcoma viability, CellTiter-Glo ATP luminescence, 48 h. Potency, µM (titrated, usually from 46.1 µM), without a hit: at the top dose activity, negative = less viability, actives largely listed as cytotoxic;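 further: NT is the 2HG producing partner of a matched IDH1 knockdown line; potency means the concentration at half of the fitted maximal effect; 0% = DMSO-treated cells and -100% = media-only wells without cells; nearly all actives have a fitted effect of over 55% in size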
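Viability by CellTiter-Glo luminescence after 48 h compound exposure at 37C of HT-1080-NT cells (750/well, RPMI, 5% FBS). % activity scaled between DMSO wells and medium-only wells, then curve-fitted and categorized by curve class.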
ALOX12 inh = ALOX12 (human) lipoxygenase inhibition; purified 12hLO, xylenol orange hydroperoxide absorbance; P18054; Potency, µM (titrated, usually from 108 µM), for inactives: at the top dose activity change, negative = inhibition, hits mostly inhibitors; 580,000 compounds, 1.1% hits; further: potency means the concentration at half of the fitted maximal effect
Target sequence (P18054 whole entry, looked up): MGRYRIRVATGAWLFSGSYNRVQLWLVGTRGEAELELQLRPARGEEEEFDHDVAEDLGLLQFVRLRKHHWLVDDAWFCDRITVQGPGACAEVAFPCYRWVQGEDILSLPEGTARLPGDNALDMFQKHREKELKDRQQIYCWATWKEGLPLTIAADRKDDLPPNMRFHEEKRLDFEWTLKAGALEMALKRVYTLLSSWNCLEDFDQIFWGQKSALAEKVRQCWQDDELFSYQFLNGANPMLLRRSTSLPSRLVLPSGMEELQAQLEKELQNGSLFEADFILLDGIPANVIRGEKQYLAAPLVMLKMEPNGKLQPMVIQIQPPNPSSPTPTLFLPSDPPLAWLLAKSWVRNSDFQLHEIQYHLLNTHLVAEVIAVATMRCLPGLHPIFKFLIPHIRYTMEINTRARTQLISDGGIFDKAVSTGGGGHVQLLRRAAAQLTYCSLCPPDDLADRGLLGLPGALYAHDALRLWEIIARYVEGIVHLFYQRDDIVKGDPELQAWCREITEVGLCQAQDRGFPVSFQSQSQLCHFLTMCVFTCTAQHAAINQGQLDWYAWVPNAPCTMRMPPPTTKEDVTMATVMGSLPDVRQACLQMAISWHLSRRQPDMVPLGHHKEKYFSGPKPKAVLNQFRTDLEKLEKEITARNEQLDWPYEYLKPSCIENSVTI
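Hydroperoxide product was detected by ferrous iron/xylenol orange as the 573 to 405 nm absorbance ratio. Arachidonic acid at 40 uM (final) was turned over for 30 min at room temperature by 150 nM human 12hLO, pH 7.0 Hepes buffer, after 15 min compound preincubation.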
TDP1 cell noCPT = qHTS for Inhibitors of human tyrosyl-DNA phosphodiesterase 1 (TDP1): qHTS in cells in absence of CPT | DT40 Tdp1-/- hTDP1 cells, no CPT, ATP luminescence, 48 h | Potency, µM (top dose mostly 46.2 µM), inactives show at the highest dose activity change, negative = growth inhibition, actives largely listed as inhibitors | 420,000 compounds, 15% hits; further: potency means the concentration at half of the fitted maximal effect; nearly all actives have a fitted effect of over 55% in size
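DT40 Tdp1-/-;hTDP1 cells, no CPT (DMSO vehicle only), 400 cells/well; compounds pin-transferred; ≥48 hr, 37 °C; CellTiter-Glo 30 min RT dark, luminescence read.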
DT40 TDP1 CPT = DT40-hTDP1 cell growth loss with CPT; AID 686979; 420,000 compounds, 12% hits; Potency, µM (top dose mostly 46.2 µM), without a hit: at the highest dose activity change, negative = growth inhibition, most hits filed as inhibitors; chicken DT40 Tdp1-/-;hTDP1 cells + 20 nM CPT, ATP luminescence, 48 h; further: potency means the concentration at half of the fitted maximal effect; nearly all actives have a fitted effect of over 55% in size
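Chicken DT40 Tdp1-/- cells complemented with human TDP1, 400 cells/well, exposed to compounds plus 20 nM camptothecin for at least 48 h at 37 C; viability read as ATP content by CellTiter-Glo luminescence.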
IL1B secr inh = inflammasome signaling inhibition, IL-1 beta readout; THP-1 LPS/ATP IL-1B secretion, AlphaLISA, 16 h; hits give low values; activity change, % at 57.5 µM; 360,000 compounds, 4.7% hits; in the data active means activity change below about -50%; inconclusive means mostly about -30% to -49%
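THP-1 cells pretreated 1 hr with compounds (up to 57.5 uM final), then stimulated with LPS (250 ng/mL final) plus ATP (1.25 mM final); secreted IL-1B measured by AlphaLISA after 16 hr, decreased signal indicating inhibition.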
* hit, by the source's call; i = inactive; ? = inconclusive; . = not tested or not shown; [ ] = dose if it differs, or a comment. Unless noted, the call rests on the fitted dose curve; in most records, active means well fitted curve in the direction sought with a large enough effect; inconclusive means small, poorly fitted or top-dose-only effect, or another doubt; inactive means no such curve, though single readings can be large; an effect the other way counts as inactive or inconclusive. Unless noted, on the % scale 0 is the no-effect control and ±100 the full control effect.

SMILES	HT1080 IDH1KD tx	HT1080NT lethal	ALOX12 inh	TDP1 cell noCPT	DT40 TDP1 CPT	IL1B secr inh
COc1ccc(C(=O)N2CCCN(S(C)(=O)=O)C(c3ccccc3)CC(=O)NCC2)c(OC)n1 (configuration not stated)	.	.	6%	.	.	.
CCOc1cccc(-c2noc(-c3nnn4c3COC(c3ccc(OC)cc3)C4)n2)c1 (configuration not stated)	.	.	17%	.	.	.
Cc1ccc(OCCNc2cc(N3CCN(CCO)CC3)ccc2[N+](=O)[O-])cc1C	?	?	?	29µM*	?	?
Cc1ccc(SC(CC(=O)c2ccc(F)cc2)C(=O)O)cc1 (configuration not stated)	0%	0%	i	26µM*	?	-96*
O=C(CSCc1ccccc1Br)NNC(=S)NCc1ccco1	5%	8%	45µM*	4%	12%	-15
COc1cc2nc(NC(=O)c3ccc(F)cc3Br)sc2cc1OC	.	.	-11%	.	.	.
COCCCNc1nc(SCc2ccccc2)nc2sc3c(c12)CCC3	12%	-2%	0%	21µM*	?	7
CC(=O)N1CCN(C(=O)CNc2cc(C(F)(F)F)ccc2OCC(F)(F)F)CC1	9%	1%	0%	-12%	-6%	-57*
O=C(C1CCCN(S(=O)(=O)c2cccc3nonc23)C1)N1CCN(c2ccccc2)CC1 (configuration not stated)	-14%	-4%	-15%	22µM*	?	-51*
CCOC(=O)c1ccc(N2C(=O)c3n[nH]c(-c4ccco4)c3C2c2cccnc2)cc1 (configuration not stated)	.	.	12%	.	.	.
CCCCS(=O)(=O)N1C[C@@H](C(N)=O)[C@H](c2n[nH]c(C)n2)C1	.	.	10%	.	.	.
Cc1oc2c(c1C(=O)NCc1ccncc1)CN(Cc1cccc(F)c1)CC2	.	.	-5%	.	.	.
O=C(NCC(F)(F)F)c1csc([C@@H]2O[C@H](CO)[C@H](O)[C@H](O)[C@H]2O)n1	16%	17%	-1%	18%	5%	11
O=[N+]([O-])c1cccc2ccc(/C=C/c3ccc(F)cc3)nc12	?	-26%	3%	?	?	6
CC(C)C[C@H](NC(=O)c1nc[nH]c1C(=O)NCc1ccc(CNC(=O)OC(C)(C)C)cc1)C(=O)OCc1ccccc1	-1%	-9%	6%	21µM*	?	0
CCCn1c(=O)c2c(nc3n2CCCN3Cc2ccccc2)n(C)c1=O	-18%	-7%	-16%	-15%	?	-6
Cc1ccc(-c2noc(-c3cc(-c4ccc(F)cc4)n[nH]3)n2)cc1	.	.	-13%	?	-12%	.
C=CCN=c1scc(-c2ccccc2)n1/N=C/c1ccccn1	18µM*	18µM*	?	1.3µM*	1.8µM*	?
COCCNC(=O)NC(=O)CN(Cc1ccccc1)c1ccc(C)cc1	.	.	27%	.	.	.
O=C(CCS(=O)(=O)c1ccc(Cl)cc1)N1CCN(c2nc3ccc(Cl)cc3s2)CC1	.	.	-24%	.	.	.
CC(C)(C)OC(=O)N1CCC(c2c(C(=O)N3CCN(c4ccccc4F)CC3)cnn2C(C)(C)C)CC1	.	.	-22%	?	23µM*	.
COC(=O)[C@@]1(Cc2ccc(F)cc2)[C@H]2c3cc(C(=O)N4CCCC4)n(CCCNc4ncc(C(F)(F)F)cc4Cl)c3C[C@H]2CN1C(=O)c1ccccc1	-22%	-24%	.	16µM*	?	0
CCC/C=C/c1ccc(CN2C(C)C(=O)N(Cc3cn(CCC4OCCCO4)nn3)CCS2(=O)=O)cc1 (configuration not stated)	-15%	-19%	?	13µM*	?	-24
O=C(Nc1ccccc1)Nc1ccc(F)cc1F	-5%	-1%	-15%	23µM*	?	-12
C=CCNC(=O)N1CCN(C(c2ccc(F)cc2)c2ccc(F)cc2)CC1	.	.	-6%	.	.	.
SMILES	HT1080 IDH1KD tx	HT1080NT lethal	ALOX12 inh	TDP1 cell noCPT	DT40 TDP1 CPT	IL1B secr inh
COc1ccc(NS(=O)(=O)c2ccc(C)c(NC(=O)c3ccc(C)c(S(=O)(=O)N4CCOCC4)c3)c2)cc1	-6%	-12%	-6%	15µM*	?	-7
CC(C)c1cc(C(=O)NNC(=S)NCc2ccco2)c(O)c(C(C)C)c1	16µM*	?	35µM*	?	?	-54*
CCN(CC)CCNc1ccc(CO)c2oc3cc(Cl)ccc3c(=O)c12	-18%	?	?	10µM*	23µM*	-29
Nc1nc2c(ncn2[C@H]2C[C@H](O)[C@@H](CO)O2)c(=O)[nH]1	?	?	18%	2.1µM*	4.6µM*	0
COc1ccc(C)cc1N1CC(O)=C(c2nc3ccccc3s2)C1=N	.	.	28%	.	.	.
CCOCc1nnc(NC(=O)C2CC(=O)N(CCc3c[nH]c4ccc(OC)cc34)C2)s1 (configuration not stated)	.	.	-15%	.	.	.
COc1cccc(N2CCN(C(=O)C3CCN(S(=O)(=O)c4cccs4)CC3)CC2)c1	-6%	-18%	-8%	13µM*	?	18
COc1cc2oc(=O)cc(-c3cccc(-c4cccc(C)c4)c3)c2c(OC)c1OC	?	?	?	23µM*	?	28
O=C(NCC1CCCO1)c1csc(Nc2cccc3ccccc23)n1 (configuration not stated)	-6%	?	4%	15µM*	18µM*	-14
CCCNc1nc(=S)n(-c2ccccc2)c(C)c1C(C)=O	3%	4%	?	-6%	-5%	0
O=[N+]([O-])c1ccc2nc(-c3ccc(Cl)cc3)[nH]c2c1	-10%	-10%	20µM*	16µM*	?	?
Cc1ccc(C(=O)C(OC(=O)c2ccco2)c2ccccc2)cc1C (configuration not stated)	.	.	-14%	.	.	.
COc1ccc(/C=C/C(=O)Nc2cc(C)nn2-c2nc3ccccc3n2Cc2cccc([N+](=O)[O-])c2)cc1	1%	2%	-2%	-6%	-24%	8
CN(C)CCC(=O)c1ccc(Cl)cc1	10%	-3%	-17%	4.6µM*	2.6µM*	-5
CCOC(=O)c1cnc2ccc(OC)cc2c1NCc1ccccc1	-4%	0%	0%	?	?	2
CC(C)N1CCC(NC(=O)c2ccc(-c3ccccc3)cc2)CC1	.	.	-24%	.	.	.
Cc1cc(C)n(-c2nc3ccccc3c(=O)n2OCCOc2ccccc2)n1	16%	?	0%	18µM*	12µM*	12
Cc1ccc(-c2noc(CSc3nnc(-c4ccncc4)n3-c3ccc(C)cc3)n2)cc1	?	-24%	0%	16µM*	21µM*	0

Screening data: PubChem, National Center for Advancing Translational Sciences (NCATS)
